{
  "source": "ChEMBL document CHEMBL1157539",
  "about": "“Thousands of chemical starting points for antimalarial lead identification” (Nature, 2010)",
  "data": [
    {"tested_on": "HepG2", "experiment": "GSK_TCMDC: Percent inhibition of human HepG2 cell line. Test compounds present at 10uM.", "assay_type": "functional", "units": {"Inhibition": "%"}, "values": [
      {"smiles": "CCS(=O)(=O)Nc1ccc2[nH]cc(C3CCN(CCC4CCN(C(=O)/C=C/c5ccc(Cl)c(Cl)c5)CC4)CC3)c2c1", "Inhibition": 34},
      {"smiles": "O=C(/C=C/c1ccc(Cl)c(Cl)c1)N1CCC(CN2CCC(c3c[nH]c4cnccc34)CC2)CC1", "Inhibition": 39},
      {"smiles": "Br.CCOc1ccc(OCCCON2C(=N)N=C(N)NC2(C)C)cc1", "Inhibition": 63},
      {"smiles": "CC(C)CNCc1cccc(-c2cccc(CNc3ccc4ncccc4c3)c2)c1.O=C(O)C(F)(F)F", "Inhibition": 23},
      {"smiles": "O=C(O)C(F)(F)F.O=S(=O)(NCCN1CCCC1)c1ccc(-c2ccc(CNC3Cc4ccccc4C3)cc2)cc1", "Inhibition": 61},
      {"smiles": "CCCc1ccc(NC(=O)c2cccc(CN3CCCN(Cc4cccc(C#N)c4)CC3)c2)cc1.O=C(O)C(F)(F)F", "Inhibition": 20},
      {"smiles": "CC(C)Cc1nc(N2CCOCC2)c2nnn(Cc3ccccc3)c2n1", "Inhibition": 7},
      {"smiles": "Cl.NC(=O)c1cccc(Nc2nccc(Nc3ccc(Oc4ccc5ccccc5c4)cc3)n2)c1", "Inhibition": 15},
      {"smiles": "NC1=NC(c2ccccc2)(c2ccccn2)C(=O)N1CCCc1ccccc1.O=C(O)C(F)(F)F", "note": "(stereo not given)", "Inhibition": 0},
      {"smiles": "COc1ccc(CN2CCCN(Cc3cccc(C(=O)Nc4ccc(C)c(F)c4)c3)CC2)cc1.O=C(O)C(F)(F)F", "Inhibition": 49},
      {"smiles": "O=C(Nc1cccc(CN2CCCN(Cc3ccc4c(c3)OCO4)CC2)c1)c1ccc2ccccc2c1.O=C(O)C(F)(F)F", "Inhibition": 7},
      {"smiles": "CC1(C)N=C(N)N=C(N)N1c1cc(Cl)c(Cl)c(Cl)c1.CCS(=O)(=O)O", "Inhibition": 68},
      {"smiles": "COc1cccc(NC(=O)NCCNc2ccnc(Nc3ccc(F)cc3)n2)c1", "Inhibition": 18},
      {"smiles": "CCNc1cc(C(=O)N[C@@H](Cc2ccccc2)[C@H](O)CNCCc2ccccc2)cc(N2CCCCS2(=O)=O)c1.Cl", "Inhibition": 14},
      {"smiles": "Cl.NC1=NC(c2ccccc2)N(OCc2ccccc2)C(N)=N1", "note": "(stereo not given)", "Inhibition": 5},
      {"smiles": "CCCc1cc(Cc2cnc(N)nc2N)ccc1OCCCCCC(=O)OCC", "Inhibition": 0},
      {"smiles": "COc1ccc2[nH]ccc(=NN=CC=Cc3ccccc3)c2c1", "Inhibition": 11},
      {"smiles": "CCCCCCCN1CC[C@@H](CCCc2ccnc3ccc(OCCC4CCNCC4)cc23)[C@@H](CC)C1.Cl", "Inhibition": 94},
      {"smiles": "N#CCCN1CCN(Cc2cccc(-c3ccc(-c4nc5ccccc5[nH]4)cc3)c2)CC1.O=C(O)C(F)(F)F", "Inhibition": 18},
      {"smiles": "O=C(Nc1cccc(C(F)(F)F)c1)Nc1ccc(F)c([N+](=O)[O-])c1", "Inhibition": 43},
      {"smiles": "CCNc1cc(C(=O)N[C@@H](Cc2ccccc2)[C@H](O)CNC(C)(C)CC(C)(C)C)c(F)c(N2CCCCS2(=O)=O)c1", "Inhibition": 8},
      {"smiles": "CCCCCC(=O)NCC(NCCCNc1cc(=O)c2ccccc2[nH]1)c1cc(Br)cc(Br)c1", "note": "(stereo not given)", "Inhibition": 0},
      {"smiles": "Cc1cc(N[C@@H](Cc2ccccc2)C(=O)NCCCOC(C)C)nc(NCCc2ccc(F)cc2)n1.O=C(O)C(F)(F)F", "Inhibition": 15},
      {"smiles": "CN1CCN(c2ccc(Nc3nccc(-c4c(-c5cccc(NC(=O)c6c(F)cccc6F)c5)nn5ccccc45)n3)cc2)CC1", "Inhibition": 86},
      {"smiles": "COC(=O)CCCCCOc1cc(Cc2cnc(N)nc2N)cc(OC)c1OC", "Inhibition": 0},
      {"smiles": "Br.CCCc1cc(C)ccc1OCCCON1C(N)=NC(N)=NC1(C)C", "Inhibition": 64},
      {"smiles": "O=C(Nc1cccc(F)c1)c1ccc(C(=O)NC2CCN(CC3CCCCC3)CC2)cc1.O=C(O)C(F)(F)F", "Inhibition": 22},
      {"smiles": "CNC(=O)c1cnc(Nc2ccc3[nH]c(=O)[nH]c3c2)nc1Nc1cccc(OC(C)C)c1.O=C(O)C(F)(F)F", "Inhibition": 18},
      {"smiles": "CCc1cn2c3c(cc(C(=O)N[C@@H](Cc4ccccc4)[C@H](O)CNC4CCOCC4)cc13)N(CC(F)(F)F)S(=O)(=O)CC2.O=CO", "Inhibition": 4},
      {"smiles": "O=C(Nc1ccccc1)c1ccc(-c2cc3ccncc3cc2OC2CCNCC2)s1", "Inhibition": 0},
      {"smiles": "N#Cc1ccc(CN2CCC(Oc3ccc(NC(=O)c4ccsc4)cc3Cl)C2)cc1.O=C(O)C(F)(F)F", "note": "(stereo not given)", "Inhibition": 29},
      {"smiles": "N=C(N)c1ccc(Nc2nccc(Nc3nc(-c4ccccc4)cs3)n2)cc1.O=C(O)C(F)(F)F", "Inhibition": 13},
      {"smiles": "CCN1CCN(Cc2ccc3nc(-c4cc(C)n(Cc5cc(Cl)ccc5OCc5ccccc5)n4)[nH]c3c2)CC1.Cl", "Inhibition": 11},
      {"smiles": "CN1CCCC1CCNc1ncc2c(-c3ccc(NC(=O)Nc4cc(C(F)(F)F)ccc4F)c(F)c3)nn(C)c2n1.O=C(O)C(F)(F)F", "note": "(stereo not given)", "Inhibition": 100},
      {"smiles": "CCN(CC)S(=O)(=O)c1cc(-c2ccc(=O)n(CC(=O)c3ccc(C)cc3)n2)ccc1C", "Inhibition": 6},
      {"smiles": "COc1ccc(CNCC2CCC(CNCCc3ccccc3)CC2)cc1Cl", "note": "(stereo not given)", "Inhibition": 23},
      {"smiles": "O=C(Nc1cccc(-c2nn3ccccc3c2-c2ccnc(Nc3cccc(C(F)(F)F)c3)n2)c1)c1c(F)cccc1F", "Inhibition": 43},
      {"smiles": "O=C(C=Cc1cn(-c2ccccc2)nc1-c1ccccc1)N1CCN(c2ccncc2)CC1", "Inhibition": 11},
      {"smiles": "CSc1sc(NC(=O)Nc2cccc(C(F)(F)F)c2)cc1C#N", "Inhibition": 27},
      {"smiles": "CC(C)c1ccc(NC(=O)c2cccc(CN3CCCN(CC4CCCCC4)CC3)c2)cc1.O=C(O)C(F)(F)F", "Inhibition": 62}
    ]}
  ]
}
